# Key:
# Assay in all cases: DAPPL (digital affinity profiling via proximity ligation, sequencing); 10 mM Tris-HCl pH 7.5, 50 mM NaCl, 1 mM DTT, 4% glycerol, room temperature, 30 min; GST-TFs on glutathione beads, 16-mer random dsDNA library, 0.1% formaldehyde crosslink after washing; high values mean tight binding
# Conditions in all cases: protein: recombinant; tags: N-terminal GST; dsDNA, one strand shown
# FLI1 = molecular target: T1, FLI1 (Homo sapiens, UniProt Q01543 1-452)
# T1 sequence: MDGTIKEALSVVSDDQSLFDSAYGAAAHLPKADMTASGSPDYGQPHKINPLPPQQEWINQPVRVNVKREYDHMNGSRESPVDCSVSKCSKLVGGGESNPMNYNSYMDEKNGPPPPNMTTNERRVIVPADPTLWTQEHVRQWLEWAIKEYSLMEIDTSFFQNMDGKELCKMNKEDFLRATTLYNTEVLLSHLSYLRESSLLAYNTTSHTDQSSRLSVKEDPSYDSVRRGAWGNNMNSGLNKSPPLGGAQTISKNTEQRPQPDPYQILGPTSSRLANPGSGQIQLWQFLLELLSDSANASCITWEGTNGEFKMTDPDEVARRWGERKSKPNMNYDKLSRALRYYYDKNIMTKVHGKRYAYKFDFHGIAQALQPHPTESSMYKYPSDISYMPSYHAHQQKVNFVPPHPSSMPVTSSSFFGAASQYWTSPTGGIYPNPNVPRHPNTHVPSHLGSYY
# Method in brief: (§1)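 Pools were built from human transcription factors expressed in yeast as GST fusions, captured on glutathione beads and DNA-barcoded, along with a tag-only sample. Incubation with 200 nmole of a 16-mer random double-stranded DNA library lasted 30 min at room temperature in Tris/NaCl/DTT/glycerol buffer, and was followed by washing, 0.1% formaldehyde crosslinking, proximity ligation, PCR amplification and Illumina NextSeq500 sequencing. Binding signal is the quotient of each hexamer's read frequency for a factor and its frequency for the tag-only sample.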
# ELK1 = molecular target: T2, ELK1 (Homo sapiens, UniProt P19419 1-428)
# T2 sequence: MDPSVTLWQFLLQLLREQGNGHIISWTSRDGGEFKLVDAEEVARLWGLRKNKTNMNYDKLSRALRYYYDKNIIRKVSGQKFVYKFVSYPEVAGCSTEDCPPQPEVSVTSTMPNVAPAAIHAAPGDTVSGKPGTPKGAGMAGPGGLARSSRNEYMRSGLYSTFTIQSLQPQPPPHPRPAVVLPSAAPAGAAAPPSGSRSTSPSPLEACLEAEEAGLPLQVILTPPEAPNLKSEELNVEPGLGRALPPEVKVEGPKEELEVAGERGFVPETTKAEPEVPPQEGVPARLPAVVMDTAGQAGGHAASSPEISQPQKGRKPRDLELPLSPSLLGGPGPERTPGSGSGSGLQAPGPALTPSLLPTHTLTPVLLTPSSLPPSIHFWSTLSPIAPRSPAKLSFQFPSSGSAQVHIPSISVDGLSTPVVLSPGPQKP
# Method in brief: as §1
# GABPA = molecular target: T3, GABPA (Homo sapiens, UniProt Q06546 1-454)
# T3 sequence: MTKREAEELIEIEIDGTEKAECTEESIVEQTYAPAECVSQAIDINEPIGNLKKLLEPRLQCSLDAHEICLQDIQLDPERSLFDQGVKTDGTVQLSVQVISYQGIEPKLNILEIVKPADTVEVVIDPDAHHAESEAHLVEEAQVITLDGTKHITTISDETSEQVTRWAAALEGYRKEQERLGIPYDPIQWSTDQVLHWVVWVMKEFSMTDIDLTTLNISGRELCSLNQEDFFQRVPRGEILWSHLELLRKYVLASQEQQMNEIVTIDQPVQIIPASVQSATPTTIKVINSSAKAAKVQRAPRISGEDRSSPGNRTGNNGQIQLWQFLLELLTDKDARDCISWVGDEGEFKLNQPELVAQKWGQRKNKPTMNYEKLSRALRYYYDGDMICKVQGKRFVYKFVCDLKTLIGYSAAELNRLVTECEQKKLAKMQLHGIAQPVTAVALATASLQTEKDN
# Method in brief: as §1
# ERG = molecular target: T4, ERG (Homo sapiens, UniProt P11308 1-479)
# T4 sequence: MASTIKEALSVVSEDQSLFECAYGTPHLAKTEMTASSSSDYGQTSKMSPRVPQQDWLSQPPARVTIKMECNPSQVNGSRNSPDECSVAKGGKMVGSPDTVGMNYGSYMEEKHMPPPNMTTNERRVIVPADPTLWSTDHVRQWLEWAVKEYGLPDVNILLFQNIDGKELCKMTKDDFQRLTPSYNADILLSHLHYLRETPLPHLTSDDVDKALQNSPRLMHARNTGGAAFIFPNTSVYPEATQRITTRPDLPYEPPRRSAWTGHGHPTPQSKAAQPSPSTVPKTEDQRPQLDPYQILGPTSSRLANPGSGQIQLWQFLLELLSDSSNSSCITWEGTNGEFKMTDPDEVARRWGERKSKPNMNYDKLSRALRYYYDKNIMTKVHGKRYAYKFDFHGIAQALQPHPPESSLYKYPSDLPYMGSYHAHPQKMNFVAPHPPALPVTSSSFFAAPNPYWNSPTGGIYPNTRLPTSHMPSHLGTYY
# Method in brief: as §1
# ELF1 = ELF1 (Homo sapiens, UniProt P32519 1-619)
# Sequence of ELF1 (P32519 whole entry): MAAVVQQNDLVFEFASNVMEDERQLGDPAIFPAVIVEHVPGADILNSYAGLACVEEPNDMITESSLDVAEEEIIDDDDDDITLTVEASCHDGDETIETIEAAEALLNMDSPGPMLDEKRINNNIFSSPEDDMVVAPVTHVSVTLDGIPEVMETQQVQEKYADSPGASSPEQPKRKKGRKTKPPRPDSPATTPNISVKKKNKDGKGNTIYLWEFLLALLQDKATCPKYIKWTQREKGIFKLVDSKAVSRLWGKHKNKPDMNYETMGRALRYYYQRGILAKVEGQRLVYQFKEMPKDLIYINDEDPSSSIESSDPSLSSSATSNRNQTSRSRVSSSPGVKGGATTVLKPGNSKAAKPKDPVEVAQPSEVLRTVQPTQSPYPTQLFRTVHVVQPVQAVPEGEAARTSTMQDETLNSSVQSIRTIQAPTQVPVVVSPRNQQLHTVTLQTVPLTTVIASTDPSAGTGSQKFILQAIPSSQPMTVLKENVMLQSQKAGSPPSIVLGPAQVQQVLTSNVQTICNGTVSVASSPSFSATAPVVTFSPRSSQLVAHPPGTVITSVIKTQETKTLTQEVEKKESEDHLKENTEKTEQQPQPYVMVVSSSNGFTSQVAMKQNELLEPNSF
# Method in brief: as §1
# EHF = molecular target: T5, EHF (Homo sapiens, UniProt Q9NZC4 1-300)
# T5 sequence: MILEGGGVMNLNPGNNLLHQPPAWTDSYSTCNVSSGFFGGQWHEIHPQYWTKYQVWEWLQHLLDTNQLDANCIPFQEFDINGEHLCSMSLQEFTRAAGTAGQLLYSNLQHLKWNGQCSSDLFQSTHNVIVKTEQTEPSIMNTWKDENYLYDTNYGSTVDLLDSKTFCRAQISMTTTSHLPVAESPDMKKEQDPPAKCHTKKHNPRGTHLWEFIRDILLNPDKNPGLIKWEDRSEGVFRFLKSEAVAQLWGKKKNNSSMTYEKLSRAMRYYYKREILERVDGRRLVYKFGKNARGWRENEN
# Method in brief: as §1
# SPI1 = SPI1 (Homo sapiens, UniProt P17947 1-270)
# Method in brief: as §1
# SPIB = SPIB (Homo sapiens, UniProt Q01892 1-262)
# Sequence of SPIB (Q01892 whole entry): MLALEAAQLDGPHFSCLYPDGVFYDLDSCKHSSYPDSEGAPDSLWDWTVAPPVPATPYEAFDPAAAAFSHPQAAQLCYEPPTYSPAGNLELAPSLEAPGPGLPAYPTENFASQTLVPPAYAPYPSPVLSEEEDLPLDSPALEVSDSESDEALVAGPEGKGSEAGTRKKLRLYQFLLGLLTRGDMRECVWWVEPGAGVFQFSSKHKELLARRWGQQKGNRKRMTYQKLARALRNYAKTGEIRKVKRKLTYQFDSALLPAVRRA
# Method in brief: as §1
# ELK3 = molecular target: T6, ELK3 (Homo sapiens, UniProt P41970 1-407)
# T6 sequence: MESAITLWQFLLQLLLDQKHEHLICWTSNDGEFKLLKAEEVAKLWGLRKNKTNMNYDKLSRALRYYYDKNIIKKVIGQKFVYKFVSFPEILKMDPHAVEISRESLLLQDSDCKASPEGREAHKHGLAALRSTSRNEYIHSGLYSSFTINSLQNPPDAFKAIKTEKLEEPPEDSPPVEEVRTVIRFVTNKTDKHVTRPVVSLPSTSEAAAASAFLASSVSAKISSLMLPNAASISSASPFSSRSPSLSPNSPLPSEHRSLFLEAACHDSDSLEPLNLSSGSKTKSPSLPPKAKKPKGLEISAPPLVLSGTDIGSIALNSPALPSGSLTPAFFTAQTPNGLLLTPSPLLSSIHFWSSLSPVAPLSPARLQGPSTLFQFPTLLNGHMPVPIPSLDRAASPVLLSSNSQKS
# Method in brief: as §1
# ETV5 = ETV5 (Homo sapiens, UniProt P41161 1-510)
# Sequence of ETV5 (P41161 whole entry): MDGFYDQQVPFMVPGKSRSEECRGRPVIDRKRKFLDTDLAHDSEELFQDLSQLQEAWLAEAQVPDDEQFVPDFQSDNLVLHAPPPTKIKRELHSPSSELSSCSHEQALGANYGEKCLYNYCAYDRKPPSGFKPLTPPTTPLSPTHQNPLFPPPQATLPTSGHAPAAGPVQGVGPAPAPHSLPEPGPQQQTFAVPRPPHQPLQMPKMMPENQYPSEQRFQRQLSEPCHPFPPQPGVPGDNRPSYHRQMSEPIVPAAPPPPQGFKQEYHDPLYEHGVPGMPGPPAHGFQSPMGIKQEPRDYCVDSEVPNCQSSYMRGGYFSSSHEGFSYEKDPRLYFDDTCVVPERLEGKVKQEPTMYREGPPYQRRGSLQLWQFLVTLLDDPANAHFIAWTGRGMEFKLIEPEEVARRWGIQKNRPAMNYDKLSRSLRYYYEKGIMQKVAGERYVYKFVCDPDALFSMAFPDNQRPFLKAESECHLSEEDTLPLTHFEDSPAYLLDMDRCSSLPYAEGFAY
# Method in brief: as §1
sequence,measurement,setting,value
CATGCA,binding signal,FLI1,"1.1 fold enrichment (6-mer frequency, TF over GST control)"
same,binding signal,ELK1,"1.08 fold enrichment (6-mer frequency, TF over GST control)"
same,binding signal,GABPA,"1.16 fold enrichment (6-mer frequency, TF over GST control)"
same,binding signal,ERG,"1.04 fold enrichment (6-mer frequency, TF over GST control)"
same,binding signal,ELF1,"1.1 fold enrichment (6-mer frequency, TF over GST control)"
same,binding signal,EHF,"1.12 fold enrichment (6-mer frequency, TF over GST control)"
same,binding signal,SPI1,"1.02 fold enrichment (6-mer frequency, TF over GST control)"
same,binding signal,SPIB,"1.07 fold enrichment (6-mer frequency, TF over GST control)"
same,binding signal,ELK3,"1.02 fold enrichment (6-mer frequency, TF over GST control)"
same,binding signal,ETV5,"1.1 fold enrichment (6-mer frequency, TF over GST control)"

# — article PMC7862700, “An all-to-all approach to the identification of sequence-specific readers for epigenetic DNA modifications on cytosine”
